Consider one compound from ChEMBL document CHEMBL1961873, “Compounds: GSK PKIS; Assays: Nanosyn kinase panel” (2012).

The target of assay [1] is T1, Inhibitor of nuclear factor kappa-B kinase subunit epsilon (Homo sapiens) (UniProt Q14164).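 Further: reported values are averaged percent inhibition figures against human IKKε.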
T1 sequence (whole entry): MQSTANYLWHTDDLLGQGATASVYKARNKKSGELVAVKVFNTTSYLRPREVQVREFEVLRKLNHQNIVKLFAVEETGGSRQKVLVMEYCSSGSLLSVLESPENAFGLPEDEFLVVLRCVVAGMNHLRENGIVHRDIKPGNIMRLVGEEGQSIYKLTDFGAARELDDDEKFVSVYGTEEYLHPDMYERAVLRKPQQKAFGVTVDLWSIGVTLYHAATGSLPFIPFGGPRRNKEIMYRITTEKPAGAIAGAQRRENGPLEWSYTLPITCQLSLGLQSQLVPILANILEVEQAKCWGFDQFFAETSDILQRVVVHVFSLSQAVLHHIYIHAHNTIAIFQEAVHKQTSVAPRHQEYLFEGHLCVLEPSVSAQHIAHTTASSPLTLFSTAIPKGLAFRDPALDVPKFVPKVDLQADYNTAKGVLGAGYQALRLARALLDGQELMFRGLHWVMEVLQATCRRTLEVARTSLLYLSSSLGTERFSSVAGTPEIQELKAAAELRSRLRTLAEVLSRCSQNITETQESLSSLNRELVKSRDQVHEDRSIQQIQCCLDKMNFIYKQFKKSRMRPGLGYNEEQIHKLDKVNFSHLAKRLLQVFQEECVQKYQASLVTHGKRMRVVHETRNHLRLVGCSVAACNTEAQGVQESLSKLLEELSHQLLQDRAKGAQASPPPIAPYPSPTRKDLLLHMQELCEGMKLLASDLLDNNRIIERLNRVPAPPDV
The conditions noted are these: at 1 µM.

Assay [2] addresses T2, Serine/threonine-protein kinase Nek1 (Homo sapiens) (UniProt Q96PY6).
T2 sequence (whole entry): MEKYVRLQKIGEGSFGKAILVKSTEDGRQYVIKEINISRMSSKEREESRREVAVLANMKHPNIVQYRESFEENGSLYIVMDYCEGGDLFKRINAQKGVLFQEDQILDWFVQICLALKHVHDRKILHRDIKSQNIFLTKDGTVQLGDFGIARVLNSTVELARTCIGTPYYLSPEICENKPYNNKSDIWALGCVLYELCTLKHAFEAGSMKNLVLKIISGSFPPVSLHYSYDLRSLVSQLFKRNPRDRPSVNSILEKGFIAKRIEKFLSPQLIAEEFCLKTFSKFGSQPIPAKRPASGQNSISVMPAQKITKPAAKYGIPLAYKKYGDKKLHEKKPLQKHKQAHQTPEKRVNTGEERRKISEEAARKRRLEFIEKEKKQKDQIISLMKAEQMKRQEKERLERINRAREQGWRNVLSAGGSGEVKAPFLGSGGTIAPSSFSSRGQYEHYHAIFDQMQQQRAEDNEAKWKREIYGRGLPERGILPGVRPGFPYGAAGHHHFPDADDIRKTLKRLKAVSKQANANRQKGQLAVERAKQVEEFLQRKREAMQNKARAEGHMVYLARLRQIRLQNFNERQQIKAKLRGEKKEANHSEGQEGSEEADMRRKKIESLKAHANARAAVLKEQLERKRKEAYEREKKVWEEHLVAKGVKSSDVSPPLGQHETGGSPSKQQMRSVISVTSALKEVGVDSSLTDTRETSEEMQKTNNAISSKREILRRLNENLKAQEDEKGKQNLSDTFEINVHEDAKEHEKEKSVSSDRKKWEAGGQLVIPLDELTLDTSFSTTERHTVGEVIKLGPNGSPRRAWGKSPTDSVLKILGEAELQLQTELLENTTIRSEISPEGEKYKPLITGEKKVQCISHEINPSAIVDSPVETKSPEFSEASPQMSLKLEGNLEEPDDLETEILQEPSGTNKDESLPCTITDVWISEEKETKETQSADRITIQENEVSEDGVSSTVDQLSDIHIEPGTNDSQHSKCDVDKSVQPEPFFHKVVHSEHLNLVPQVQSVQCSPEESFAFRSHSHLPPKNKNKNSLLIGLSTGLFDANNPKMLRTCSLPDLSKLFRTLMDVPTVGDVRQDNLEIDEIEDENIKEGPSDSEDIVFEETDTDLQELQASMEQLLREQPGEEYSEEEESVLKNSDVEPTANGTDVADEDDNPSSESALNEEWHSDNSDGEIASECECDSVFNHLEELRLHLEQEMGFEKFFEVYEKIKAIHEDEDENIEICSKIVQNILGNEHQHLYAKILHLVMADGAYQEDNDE
The conditions noted are these: at 0.1 µM.

Assay [3] has as its target T2, Serine/threonine-protein kinase Nek1 (Homo sapiens). The conditions noted are these: at 1 µM.
Assay [4] deals with T3, Serine/threonine-protein kinase Nek2 (Homo sapiens) (UniProt P51955).
T3 sequence (whole entry): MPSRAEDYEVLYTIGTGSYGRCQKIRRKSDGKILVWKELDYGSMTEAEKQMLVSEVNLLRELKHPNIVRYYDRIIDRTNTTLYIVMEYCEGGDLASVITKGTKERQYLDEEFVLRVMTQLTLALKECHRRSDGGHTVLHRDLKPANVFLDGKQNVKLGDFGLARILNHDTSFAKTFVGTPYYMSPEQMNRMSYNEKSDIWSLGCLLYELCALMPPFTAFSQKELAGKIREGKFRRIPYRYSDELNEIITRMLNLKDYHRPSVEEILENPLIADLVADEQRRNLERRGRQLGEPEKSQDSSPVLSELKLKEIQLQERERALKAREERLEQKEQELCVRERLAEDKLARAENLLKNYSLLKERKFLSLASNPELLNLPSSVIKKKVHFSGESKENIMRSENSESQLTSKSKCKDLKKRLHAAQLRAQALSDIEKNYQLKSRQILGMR
The conditions noted are these: at 0.1 µM.

Assay [5] addresses T3, Serine/threonine-protein kinase Nek2 (Homo sapiens). To be noted: at 1 µM.
Assay [6] deals with Serine/threonine-protein kinase Nek6 (Homo sapiens) (UniProt Q9HC98). The conditions noted are these: at 0.1 µM.
The target is the same in assay [7]. The conditions noted are these: at 1 µM.
In assay [8] the target is Serine/threonine-protein kinase Nek7 (Homo sapiens) (UniProt Q8TDX7). The conditions noted are these: at 0.1 µM.
Assay [9] shares this target. The conditions noted are these: at 1 µM.
Assay [10] has as its target T4, Serine/threonine-protein kinase Nek9 (Homo sapiens) (UniProt Q8TD19).
T4 sequence (whole entry): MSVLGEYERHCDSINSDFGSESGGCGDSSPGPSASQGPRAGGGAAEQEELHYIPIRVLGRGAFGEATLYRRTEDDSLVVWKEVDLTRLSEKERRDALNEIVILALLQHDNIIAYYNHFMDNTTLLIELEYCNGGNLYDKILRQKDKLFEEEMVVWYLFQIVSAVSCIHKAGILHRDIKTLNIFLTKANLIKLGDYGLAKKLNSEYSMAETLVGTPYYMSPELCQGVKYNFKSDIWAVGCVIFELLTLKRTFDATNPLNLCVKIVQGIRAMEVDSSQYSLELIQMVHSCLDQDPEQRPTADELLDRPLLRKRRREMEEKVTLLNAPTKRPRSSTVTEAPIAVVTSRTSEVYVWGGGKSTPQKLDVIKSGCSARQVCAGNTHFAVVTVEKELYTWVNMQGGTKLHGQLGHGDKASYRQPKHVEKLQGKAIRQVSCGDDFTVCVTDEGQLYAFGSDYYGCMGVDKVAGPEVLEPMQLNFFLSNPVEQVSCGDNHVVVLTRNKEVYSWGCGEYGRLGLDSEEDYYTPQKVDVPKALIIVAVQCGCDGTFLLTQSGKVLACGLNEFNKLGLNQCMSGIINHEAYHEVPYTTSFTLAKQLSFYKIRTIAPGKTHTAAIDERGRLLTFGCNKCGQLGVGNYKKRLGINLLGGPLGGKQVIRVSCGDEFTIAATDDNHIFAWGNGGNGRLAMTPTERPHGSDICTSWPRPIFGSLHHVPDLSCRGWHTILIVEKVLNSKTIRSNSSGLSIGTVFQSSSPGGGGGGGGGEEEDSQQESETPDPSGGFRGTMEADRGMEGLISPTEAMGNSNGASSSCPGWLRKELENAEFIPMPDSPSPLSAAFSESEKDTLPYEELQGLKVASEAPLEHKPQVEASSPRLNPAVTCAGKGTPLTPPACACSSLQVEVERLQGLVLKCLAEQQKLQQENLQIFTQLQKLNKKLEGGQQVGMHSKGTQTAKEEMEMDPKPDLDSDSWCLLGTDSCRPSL
The conditions noted are these: at 0.1 µM.

Assay [11] concerns the target T4, Serine/threonine-protein kinase Nek9 (Homo sapiens). The conditions noted are these: at 1 µM.
Assay [12] deals with Serine/threonine-protein kinase PLK1 (Homo sapiens) (UniProt P53350). To be noted: at 0.1 µM.
For assay [13] the target is unchanged. The conditions noted are these: at 1 µM.
The target in assay [14] is T5, Dual specificity protein kinase TTK (Homo sapiens) (UniProt P33981).
T5 sequence (whole entry): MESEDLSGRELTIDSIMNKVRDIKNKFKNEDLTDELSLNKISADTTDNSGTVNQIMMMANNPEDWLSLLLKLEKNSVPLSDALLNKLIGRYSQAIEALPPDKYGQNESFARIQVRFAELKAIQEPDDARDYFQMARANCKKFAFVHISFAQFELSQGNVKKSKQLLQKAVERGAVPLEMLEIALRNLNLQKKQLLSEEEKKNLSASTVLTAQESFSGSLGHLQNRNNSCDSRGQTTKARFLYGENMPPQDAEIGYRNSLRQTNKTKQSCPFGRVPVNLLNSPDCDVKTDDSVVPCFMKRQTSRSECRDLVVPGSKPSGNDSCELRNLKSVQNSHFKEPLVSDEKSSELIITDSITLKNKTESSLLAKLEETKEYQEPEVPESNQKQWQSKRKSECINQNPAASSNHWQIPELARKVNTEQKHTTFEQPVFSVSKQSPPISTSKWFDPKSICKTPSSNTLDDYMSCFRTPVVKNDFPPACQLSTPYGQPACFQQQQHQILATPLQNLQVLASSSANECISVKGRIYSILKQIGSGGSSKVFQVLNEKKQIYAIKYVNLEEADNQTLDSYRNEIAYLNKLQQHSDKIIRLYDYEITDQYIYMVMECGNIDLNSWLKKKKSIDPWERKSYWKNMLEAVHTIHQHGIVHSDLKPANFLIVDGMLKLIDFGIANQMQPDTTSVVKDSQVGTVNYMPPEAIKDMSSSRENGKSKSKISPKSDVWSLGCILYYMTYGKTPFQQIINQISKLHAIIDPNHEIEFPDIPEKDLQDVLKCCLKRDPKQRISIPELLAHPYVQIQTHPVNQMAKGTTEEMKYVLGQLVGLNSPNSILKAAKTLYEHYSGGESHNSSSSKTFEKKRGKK
To be noted: at 0.1 µM.

For assay [15], the system named is T6, Receptor-type tyrosine-protein kinase FLT3 (Homo sapiens), P36888 [D835Y].
T6 sequence (whole entry): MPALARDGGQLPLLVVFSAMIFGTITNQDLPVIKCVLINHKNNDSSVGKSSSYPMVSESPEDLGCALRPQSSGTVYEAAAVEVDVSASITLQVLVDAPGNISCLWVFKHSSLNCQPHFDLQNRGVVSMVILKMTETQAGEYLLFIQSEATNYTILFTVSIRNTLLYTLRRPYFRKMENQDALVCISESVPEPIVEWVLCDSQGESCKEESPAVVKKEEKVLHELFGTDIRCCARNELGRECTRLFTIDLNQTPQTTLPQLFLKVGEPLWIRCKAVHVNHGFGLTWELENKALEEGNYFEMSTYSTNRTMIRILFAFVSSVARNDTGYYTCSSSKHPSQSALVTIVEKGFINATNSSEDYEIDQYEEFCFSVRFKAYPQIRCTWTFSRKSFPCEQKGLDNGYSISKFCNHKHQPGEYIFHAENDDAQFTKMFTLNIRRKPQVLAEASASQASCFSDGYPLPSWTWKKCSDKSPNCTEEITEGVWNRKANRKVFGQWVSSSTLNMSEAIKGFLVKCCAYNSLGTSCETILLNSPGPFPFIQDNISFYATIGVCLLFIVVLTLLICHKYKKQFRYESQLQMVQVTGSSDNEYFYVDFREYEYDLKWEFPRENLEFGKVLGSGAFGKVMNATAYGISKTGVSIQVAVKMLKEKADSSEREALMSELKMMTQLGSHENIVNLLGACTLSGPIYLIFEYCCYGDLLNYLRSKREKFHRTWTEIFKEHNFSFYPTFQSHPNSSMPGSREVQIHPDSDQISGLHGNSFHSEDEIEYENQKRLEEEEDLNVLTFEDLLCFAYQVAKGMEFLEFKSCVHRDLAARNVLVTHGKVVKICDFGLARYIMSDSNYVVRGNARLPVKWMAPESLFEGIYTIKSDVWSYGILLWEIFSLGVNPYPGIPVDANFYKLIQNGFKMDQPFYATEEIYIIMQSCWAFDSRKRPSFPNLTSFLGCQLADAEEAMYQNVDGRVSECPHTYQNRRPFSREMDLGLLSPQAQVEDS
To be noted: at 1 µM.

Assay [16] deals with Vascular endothelial growth factor receptor 3 (Homo sapiens) (UniProt P35916). To be noted: at 0.1 µM.
Assay [17] has the same target. To be noted: at 1 µM.
For assay [18], the target named is Macrophage colony-stimulating factor 1 receptor (Homo sapiens) (UniProt P07333). The conditions noted are these: at 0.1 µM.
Assay [19] shares this target. To be noted: at 1 µM.
Assay [20] deals with Tyrosine-protein kinase Fyn (Homo sapiens) (UniProt P06241). To be noted: at 0.1 µM.
Sequence of Tyrosine-protein kinase Fyn (Homo sapiens) (P06241 2-537 limits assumed): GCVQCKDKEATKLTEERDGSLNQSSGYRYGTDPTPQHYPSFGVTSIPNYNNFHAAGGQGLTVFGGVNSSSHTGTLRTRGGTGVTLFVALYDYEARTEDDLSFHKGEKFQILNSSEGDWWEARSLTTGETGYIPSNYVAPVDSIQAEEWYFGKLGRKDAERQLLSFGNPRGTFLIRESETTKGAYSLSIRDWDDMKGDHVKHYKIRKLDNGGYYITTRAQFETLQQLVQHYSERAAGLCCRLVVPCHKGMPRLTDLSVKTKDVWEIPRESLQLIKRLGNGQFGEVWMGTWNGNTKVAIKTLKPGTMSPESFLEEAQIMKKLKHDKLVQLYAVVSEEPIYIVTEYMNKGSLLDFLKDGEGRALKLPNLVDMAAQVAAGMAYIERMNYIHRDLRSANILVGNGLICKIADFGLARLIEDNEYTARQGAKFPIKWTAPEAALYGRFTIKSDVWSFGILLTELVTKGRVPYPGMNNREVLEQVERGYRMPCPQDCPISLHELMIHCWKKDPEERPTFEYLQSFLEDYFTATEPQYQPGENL

Sequence of Serine/threonine-protein kinase Nek7 (Homo sapiens) (Q8TDX7 whole entry, looked up): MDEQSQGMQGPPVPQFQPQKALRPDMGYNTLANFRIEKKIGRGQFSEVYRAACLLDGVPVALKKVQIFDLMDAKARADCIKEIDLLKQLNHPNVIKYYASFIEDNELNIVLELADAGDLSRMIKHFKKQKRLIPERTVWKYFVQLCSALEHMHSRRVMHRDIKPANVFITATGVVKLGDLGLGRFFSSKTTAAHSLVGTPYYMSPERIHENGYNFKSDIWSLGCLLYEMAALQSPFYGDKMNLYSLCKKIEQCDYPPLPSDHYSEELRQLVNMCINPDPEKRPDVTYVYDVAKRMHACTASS
Sequence of Macrophage colony-stimulating factor 1 receptor (Homo sapiens) (P07333 whole entry): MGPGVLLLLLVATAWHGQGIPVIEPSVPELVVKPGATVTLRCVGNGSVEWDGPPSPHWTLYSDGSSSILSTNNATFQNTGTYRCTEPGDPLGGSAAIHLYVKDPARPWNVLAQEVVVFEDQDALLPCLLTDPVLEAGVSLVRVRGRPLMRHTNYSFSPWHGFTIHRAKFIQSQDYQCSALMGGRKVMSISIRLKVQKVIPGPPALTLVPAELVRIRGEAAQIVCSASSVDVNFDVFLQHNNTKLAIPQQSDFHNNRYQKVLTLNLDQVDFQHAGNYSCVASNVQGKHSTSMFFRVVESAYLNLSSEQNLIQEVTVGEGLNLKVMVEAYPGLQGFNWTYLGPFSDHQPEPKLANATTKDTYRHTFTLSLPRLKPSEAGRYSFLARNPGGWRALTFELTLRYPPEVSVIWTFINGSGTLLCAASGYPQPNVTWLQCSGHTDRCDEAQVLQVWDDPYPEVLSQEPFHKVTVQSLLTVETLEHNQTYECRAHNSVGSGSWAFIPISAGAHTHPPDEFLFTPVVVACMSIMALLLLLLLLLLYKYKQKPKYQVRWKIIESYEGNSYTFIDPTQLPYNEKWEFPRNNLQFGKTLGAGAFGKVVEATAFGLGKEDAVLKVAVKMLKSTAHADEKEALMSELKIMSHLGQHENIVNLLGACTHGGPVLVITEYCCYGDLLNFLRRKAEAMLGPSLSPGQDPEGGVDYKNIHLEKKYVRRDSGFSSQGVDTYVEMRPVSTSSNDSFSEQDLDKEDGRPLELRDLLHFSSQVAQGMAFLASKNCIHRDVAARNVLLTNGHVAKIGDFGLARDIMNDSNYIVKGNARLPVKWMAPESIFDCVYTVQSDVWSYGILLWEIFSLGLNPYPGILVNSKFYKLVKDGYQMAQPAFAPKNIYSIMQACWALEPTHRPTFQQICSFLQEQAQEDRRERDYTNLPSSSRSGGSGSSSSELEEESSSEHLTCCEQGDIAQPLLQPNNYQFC
Sequence of Serine/threonine-protein kinase PLK1 (Homo sapiens) (P53350 whole entry): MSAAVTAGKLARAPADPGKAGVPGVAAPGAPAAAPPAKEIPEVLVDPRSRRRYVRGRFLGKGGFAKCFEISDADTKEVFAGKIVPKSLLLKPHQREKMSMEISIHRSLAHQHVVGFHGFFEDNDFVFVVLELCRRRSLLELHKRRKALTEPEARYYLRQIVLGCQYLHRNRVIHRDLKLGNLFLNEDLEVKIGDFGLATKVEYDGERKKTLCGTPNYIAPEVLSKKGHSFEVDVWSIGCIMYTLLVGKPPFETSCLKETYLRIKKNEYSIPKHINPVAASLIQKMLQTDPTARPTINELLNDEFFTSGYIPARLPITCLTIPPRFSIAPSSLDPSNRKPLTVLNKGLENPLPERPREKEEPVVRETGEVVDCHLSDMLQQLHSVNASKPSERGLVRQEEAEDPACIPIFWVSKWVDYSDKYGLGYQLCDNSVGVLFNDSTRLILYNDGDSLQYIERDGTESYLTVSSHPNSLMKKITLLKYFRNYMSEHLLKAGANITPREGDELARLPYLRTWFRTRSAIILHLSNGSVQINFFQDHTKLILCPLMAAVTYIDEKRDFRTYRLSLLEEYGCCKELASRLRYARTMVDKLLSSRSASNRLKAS
Sequence of Vascular endothelial growth factor receptor 3 (Homo sapiens) (P35916 whole entry): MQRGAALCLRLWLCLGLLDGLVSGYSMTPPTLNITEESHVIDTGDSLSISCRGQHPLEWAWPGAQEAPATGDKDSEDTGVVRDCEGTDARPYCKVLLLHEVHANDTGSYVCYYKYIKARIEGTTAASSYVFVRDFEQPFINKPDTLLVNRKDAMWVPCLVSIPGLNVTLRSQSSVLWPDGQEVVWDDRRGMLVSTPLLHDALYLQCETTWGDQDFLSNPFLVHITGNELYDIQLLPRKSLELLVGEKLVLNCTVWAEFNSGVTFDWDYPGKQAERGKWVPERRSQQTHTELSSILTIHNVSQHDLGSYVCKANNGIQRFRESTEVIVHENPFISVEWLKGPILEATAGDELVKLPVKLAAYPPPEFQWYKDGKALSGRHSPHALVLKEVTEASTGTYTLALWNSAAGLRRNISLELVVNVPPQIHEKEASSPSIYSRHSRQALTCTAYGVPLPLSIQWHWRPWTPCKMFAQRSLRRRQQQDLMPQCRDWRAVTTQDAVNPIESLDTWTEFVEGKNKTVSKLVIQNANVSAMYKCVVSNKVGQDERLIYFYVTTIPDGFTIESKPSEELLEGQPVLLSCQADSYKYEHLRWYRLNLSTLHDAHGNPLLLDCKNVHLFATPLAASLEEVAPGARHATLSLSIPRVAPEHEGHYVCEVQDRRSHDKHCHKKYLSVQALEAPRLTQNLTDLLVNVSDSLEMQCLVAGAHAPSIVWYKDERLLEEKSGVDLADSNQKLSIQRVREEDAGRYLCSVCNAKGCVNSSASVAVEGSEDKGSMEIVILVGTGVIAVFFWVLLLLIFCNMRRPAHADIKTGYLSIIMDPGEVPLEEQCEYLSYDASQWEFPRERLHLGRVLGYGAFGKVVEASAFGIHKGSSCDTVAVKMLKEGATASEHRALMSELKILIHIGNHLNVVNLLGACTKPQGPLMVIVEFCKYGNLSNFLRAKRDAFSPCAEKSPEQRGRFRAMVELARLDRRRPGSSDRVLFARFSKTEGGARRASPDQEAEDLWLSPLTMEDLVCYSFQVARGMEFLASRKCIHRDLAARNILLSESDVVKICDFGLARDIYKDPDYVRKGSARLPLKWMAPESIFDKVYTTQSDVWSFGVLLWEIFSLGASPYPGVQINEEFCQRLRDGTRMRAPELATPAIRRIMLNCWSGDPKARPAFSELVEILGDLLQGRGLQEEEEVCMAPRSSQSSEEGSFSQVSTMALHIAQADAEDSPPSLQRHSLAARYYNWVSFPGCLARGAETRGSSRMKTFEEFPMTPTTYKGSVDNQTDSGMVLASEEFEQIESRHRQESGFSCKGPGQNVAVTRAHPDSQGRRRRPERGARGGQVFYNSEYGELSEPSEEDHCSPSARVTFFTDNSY
Sequence of Serine/threonine-protein kinase Nek6 (Homo sapiens) (Q9HC98 whole entry): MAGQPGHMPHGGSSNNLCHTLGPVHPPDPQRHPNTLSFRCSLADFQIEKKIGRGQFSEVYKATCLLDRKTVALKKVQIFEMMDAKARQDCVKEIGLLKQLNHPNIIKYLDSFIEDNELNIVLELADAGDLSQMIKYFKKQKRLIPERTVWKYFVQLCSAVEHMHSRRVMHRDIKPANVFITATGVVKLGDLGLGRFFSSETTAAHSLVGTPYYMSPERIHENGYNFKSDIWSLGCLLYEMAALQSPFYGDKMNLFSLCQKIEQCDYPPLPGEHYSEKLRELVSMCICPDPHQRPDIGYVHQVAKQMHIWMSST

As for `Cc1c2ccc(N(C)c3ccnc(Nc4cccc(S(N)(=O)=O)c4)n3)cc2nn1C`, the inhibition in assay [1] was 6.19%; in assay [2], 3.11%; in [3] it was 4.82%; in [4], 6.4%; in assay [5], 19.9%; in [6], 0.7%. In addition, the inhibition in assay [7] amounted to 0.72%; in [8], 5.3%; in assay [9], 3.13%; in assay [10] it was 9.14%; in [11], 6.19%; in assay [12], 3.29%. Moreover, the inhibition in assay [13] stood at 3.99%; in assay [14] it was 8.91%; in assay [15] it was 13.8%; in [16], 58.8%; in assay [17], 93.8%; in [18], 78.4%. In addition, the figures for the inhibition in assay [19] and in assay [20] were 91.7% and 13.8%, respectively.
